Screening data as filed in PubChem BioAssay.
tim10-1 inh: growth inhibitors of tim10-1 mutant yeast, primary screen, luminescence, uHTS; AID 463190, 2010; inhibition, % at 20 µM; S. cerevisiae tim10-1 ts strain growth, BacTiter-Glo, 24 h; 330,000 compounds, 2.2% hits;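 active = inhibition of at least 40%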;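 also: mutant grown at 25 °C; 0% = DMSO wells with yeast and 100% = wells holding no yeast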
MPTP block: mitochondrial permeability transition pore inhibitors, primary screen, biochemical, isolated mouse mitochondria, absorbance. Ca2+ swelling absorbance, 30 min. inhibition, % at 10 µM. 360,000 compounds, 1.4% hits. AID 602449, 2012;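 active = inhibition of 50% or more, scaled per plate between neutral and stimulator controls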;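 also: 0% = DMSO wells given calcium and 100% = 1 mM EGTA wells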
tim23-1 inh: growth inhibitors of tim23-1 mutant yeast, primary screen, luminescence, uHTS; inhibition, % at 20 µM; S. cerevisiae tim23-1 growth, BacTiter-Glo luminescence, 24 h; 330,000 compounds, 1.3% hits; AID 463212, 2010;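 active = growth inhibition of the mutant yeast at or above 50%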;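 also: temperature-sensitive mutant grown at 25 °C; plate controls were DMSO-treated mutant yeast for no effect and medium wells lacking yeast for full effect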
TIM10 inh: growth inhibitors of isogenic TIM10 control yeast, primary screen, counter-screen for tim10-1 yeast inhibitor project, luminescence, uHTS | inhibition, % at 10 µM | AID 463195, 2010 | S. cerevisiae TIM10 strain growth, BacTiter-Glo luminescence, 24 h | 330,000 compounds, 1.4% hits;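 active = inhibition of 40% or more at the single tested concentration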;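 also: wild-type TIM10 isogenic control strain grown at permissive 25 °C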
Mdm2 MdmX PPI: inhibitors of human Mdm2-MdmX association, primary screen, cell-based, luminescence, split luciferase, SaOS-2, uHTS. SaOS-2 split-luciferase Mdm2/MdmX complementation. inhibition, % at 8 µM. 330,000 compounds, 3% hits. AID 485346, 2010;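 active = inhibition of at least 50% at 8 µM in the primary screen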
Target sequence (O15151 whole entry, looked up): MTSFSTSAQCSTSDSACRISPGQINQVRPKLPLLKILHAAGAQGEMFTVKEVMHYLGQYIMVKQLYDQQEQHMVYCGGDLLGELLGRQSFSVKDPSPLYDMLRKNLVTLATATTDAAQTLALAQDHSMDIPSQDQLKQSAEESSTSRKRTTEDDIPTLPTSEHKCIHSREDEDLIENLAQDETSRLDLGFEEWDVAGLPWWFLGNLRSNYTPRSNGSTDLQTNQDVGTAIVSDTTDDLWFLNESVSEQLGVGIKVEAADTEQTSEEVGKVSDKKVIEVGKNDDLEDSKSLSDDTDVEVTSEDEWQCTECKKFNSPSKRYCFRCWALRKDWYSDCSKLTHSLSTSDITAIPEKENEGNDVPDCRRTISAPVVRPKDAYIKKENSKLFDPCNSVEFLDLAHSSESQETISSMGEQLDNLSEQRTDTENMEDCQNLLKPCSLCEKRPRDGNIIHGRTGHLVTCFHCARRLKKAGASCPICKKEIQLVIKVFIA
Target sequence (Q00987 whole entry, looked up): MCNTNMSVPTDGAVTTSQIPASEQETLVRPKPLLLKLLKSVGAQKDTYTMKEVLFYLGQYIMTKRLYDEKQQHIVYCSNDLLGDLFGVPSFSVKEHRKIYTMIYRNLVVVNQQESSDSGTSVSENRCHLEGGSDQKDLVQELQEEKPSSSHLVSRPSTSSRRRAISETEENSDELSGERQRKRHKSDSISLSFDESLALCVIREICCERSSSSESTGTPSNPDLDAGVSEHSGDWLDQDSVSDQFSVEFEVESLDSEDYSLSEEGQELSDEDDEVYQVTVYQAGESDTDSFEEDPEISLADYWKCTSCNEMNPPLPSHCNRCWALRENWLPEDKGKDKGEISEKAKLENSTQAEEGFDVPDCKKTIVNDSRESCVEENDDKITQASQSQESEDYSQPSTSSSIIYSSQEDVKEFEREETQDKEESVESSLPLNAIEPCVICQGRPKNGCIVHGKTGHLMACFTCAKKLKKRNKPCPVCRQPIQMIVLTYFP
tim10-1 confirm: growth inhibitors of tim10-1 mutant yeast, confirmation, single concentration, luminescence, S. cerevisiae. 7,400 compounds, 56% hits. S. cerevisiae tim10-1 ts strain growth, BacTiter-Glo, 24 h. shares compounds with tim10-1 inh. inhibition, % at 20 µM;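 active = inhibition of yeast growth at or above a set limit in either of two repeat tests at 20 µM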;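 also: tim10-1 mutant grown at permissive 25 °C to find synthetic lethal compounds; 0% = DMSO yeast wells and 100% = medium wells without yeast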
tim10 confirm: growth inhibitors of wild-type TIM10 yeast, confirmation, counter-screen for tim10-1 synthetic lethality project, single concentration, luminescence, S. cerevisiae; inhibition, % at 10 µM; shares compounds with TIM10 inh; S. cerevisiae tim10 strain growth, BacTiter-Glo luminescence, 24 h; 4,600 compounds, 63% hits;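 active = inhibition of yeast growth at or above a set limit in either of two replicates at 10 µM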;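 also: this counterscreen used the strain with wild-type TIM10; 0% = yeast with DMSO and 100% = medium wells lacking yeast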
tim23-1 confirm: tim23-1 mutant yeast growth inhibitors, confirmation, luminescence, single concentration; shares compounds with tim23-1 inh; AID 463218, 2010; inhibition, % at 20 µM; S. cerevisiae tim23-1 growth, BacTiter-Glo luminescence, 24 h; 4,400 compounds, 83% hits;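 active = inhibition above about 39% in either of two replicate wells at 20 µM, limit read from the data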;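 also: temperature-sensitive tim23-1 mutant grown at 25 °C; 0% = DMSO wells with yeast and 100% = medium wells without yeast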
An asterisk follows results filed as active; . = not tested or not shown. Compounds with a hit are over-represented: about 6.3% of the library has one in this group of screens.

SMILES	tim10-1 inh	MPTP block	tim23-1 inh	TIM10 inh	Mdm2 MdmX PPI	tim10-1 confirm	tim23-1 confirm	others
Clc1ccc2[nH]c(-c3ccccc3)cc2c1	50*	3	61*	39	-66	45*	73*
Cc1cccc(C)c1NC(=O)C1(C)CSCC(=O)N1Cc1cccs1 (stereo unspecified)	.	-2	.	.	.	.	.
COc1ccc(-c2nnc(N3CCCCC3)c3ccccc23)cc1	51*	-2	60*	29	22	47*	55*
Cc1cccc(CN2[C@H](CO)C=CS2(=O)=O)c1	.	-2	.	.	.	.	.
O=C(Nc1cccc(Cl)c1)c1ccc2c(=O)n3c(nc2c1)CCCCC3	45*	2	54*	73*	-169	30	80*	tim10 confirm=-15
Cc1nc(Nc2cccc(F)c2)c2oc3ccccc3c2n1	44*	0	55*	5	27	29	60*
CCOCc1nc(N)nc(N)c1-c1cccc(Cl)c1	.	0	.	.	.	.	.
NC(=NC(=O)c1ccc(OCC(F)(F)F)nc1)c1ccc(Cl)cc1	68*	12	56*	18	31	48*	42*
Cc1ccc(C(=O)Nc2cccc(NC(=O)c3cccs3)c2)c(C)c1	47*	0	53*	21	20	36*	50*
O=C(c1cc(COc2ccc(F)cc2Cl)on1)N1CCCCCCC1	41*	0	51*	14	5	16	42*
CC#CC[N+](C)(C)CCCCCCCCCC	-42	6	-14	-78	48	.	.
Cc1noc(C)c1S(=O)(=O)NC(=O)C1(C)CCN1C(=O)Cc1ccc(-c2ccccc2)cc1 (stereo unspecified)	.	1	.	.	.	.	.
N#CC(c1ccccc1)C(CC(=O)c1ccccc1)c1ccccc1 (stereo unspecified)	.	1	.	.	.	.	.
CC(C)CN1CCC1(C)C(=O)Nc1cccc(C#N)c1 (stereo unspecified)	.	0	.	.	.	.	.
CC(C)CN(C(=O)COC(=O)c1cc2ccccc2cc1O)c1c(N)n(Cc2ccccc2)c(=O)[nH]c1=O	.	-1	.	.	.	.	.
O=C(NC1CCCCCCC1)c1ccccc1O	46*	0	65*	49*	-22	34*	60*	tim10 confirm=46*
O=C(O)CCC(=O)NNC(=O)COc1ccc2ccccc2c1Br	-23	0	2	-6	11	.	.
C[C@@H]1CN([C@H](C)CO)C(=O)CCCn2nncc2CO[C@H]1CN(C)S(C)(=O)=O	.	1	.	.	.	.	.
O=[N+]([O-])c1ccc(N2N=C(c3ccco3)CC2c2ccccc2)cc1 (stereo unspecified)	27	2	31	17	13	.	.
N/C(=N\OC(=O)c1ccc(Cl)cc1)c1[nH]ncc1Br	66*	2	60*	43*	-198	63*	59*	tim10 confirm=37*
C=C(C)COc1ccc(-c2ncncc2-c2ccc(Br)cc2)c(O)c1	9	-1	20	21	-7	.	.
Cc1cccc(N=Cc2cc(Br)cc(Cl)c2O)c1	50*	0	73*	33	15	16	84*
COc1ccc([C@@H]2C[C@H]3[C@@H](CN2S(=O)(=O)c2ccccc2)C(=O)C[C@@H](c2ccccc2F)N3S(=O)(=O)c2ccc(C)cc2)cc1	.	0	.	.	.	.	.
CC1=CC(=O)C=C(C)C1=NOc1ccc([N+](=O)[O-])cc1	62*	-1	57*	47*	16	65*	69*	tim10 confirm=38*
O=C(CC1CC2CCC1C2)OCC(=O)c1c[nH]c2ccccc12 (stereo unspecified)	42*	2	52*	35	5	26	68*
SMILES	tim10-1 inh	MPTP block	tim23-1 inh	TIM10 inh	Mdm2 MdmX PPI	tim10-1 confirm	tim23-1 confirm	others
COc1ccc(Cl)cc1NC(=O)C1CC(c2c(F)cccc2Cl)=NO1 (stereo unspecified)	80*	0	65*	65*	29	76*	85*	tim10 confirm=72*
Nc1ccc2nn(-c3ccccc3)nc2c1	23	0	18	12	3	.	.
Cc1ccc(-n2cc(-c3ccccc3)c3c(=O)[nH]cnc32)cc1	48*	1	57*	49*	17	32*	43*	tim10 confirm=-39
CCN(CC)C(=S)SSC(=S)N(CC)CC	88*	-3	64*	50*	37	99*	99*	tim10 confirm=100*
Fc1ccc(-c2nc3n(n2)Cc2ccccc2-3)cc1	23	-2	16	4	-102	.	.
Cc1ccc(C(=O)O/N=C2\CC3CCC2(C)C3(C)C)cc1 (stereo unspecified)	67*	0	66*	76*	-12	67*	68*	tim10 confirm=75*
COc1cccc(OC)c1OCCCCCCN1CCN(C)CC1	-3	0	7	-7	-7	.	.
O=C(O)c1ccc(N/N=C/C=C/c2ccccc2[N+](=O)[O-])cc1	4	1	21	4	-20	.	.
O=C(COC(=O)c1cc(=O)c2ccccc2o1)NCc1ccc(Cl)cc1	.	0	.	.	.	.	.
COc1ccc(NC(=O)c2cc(-c3ccccc3O)n[nH]2)cc1Cl	0	3	9	4	-15	.	.
CCCc1cc(C(=O)N/N=C/c2ccc(C)o2)c2ccccc2n1	23	13	14	18	39	.	.
N#C/C(=C/c1ccc(N2CCCCCC2)o1)c1ccc(F)cc1	62*	0	60*	42*	47	18	69*	tim10 confirm=58*
COc1cc(CN2C(=O)C(C)ON=C2c2ccccc2F)cc(OC)c1 (stereo unspecified)	.	0	.	.	.	.	.
O=C(/C=C/c1ccccc1)c1ccccc1	18	1	13	5	18	.	.
Cc1ccccc1Oc1nc(-c2ccccn2)nc2ccccc12	48*	1	56*	43*	34	28	49*	tim10 confirm=36*
CCCC(=O)Nc1sc2c(c1C(=O)OC)C(C(=O)OC)CC2 (stereo unspecified)	21	0	10	14	-19	.	.
CCOc1cc2c3c(c1)C1(OCCO1)C(=O)N3C(C)(C)CC2C (stereo unspecified)	14	-4	24	-10	-7	.	.
N#Cc1ccc(C(=O)N2CCCCC2c2cc(C(=O)Nc3ccc4c(c3)OCO4)no2)cc1 (stereo unspecified)	.	0	.	.	.	.	.
